Some test systems named below: NCI-H23 lung; NCI-H226 lung; NCI-H322M lung; HOP-62 NSCLC; NCI-H460 lung; HOP-92 NSCLC; NCI-H522 lung; A549/ATCC NSCLC; 786-0 renal; COLO 205 colon; DU-145 prostate; K-562 leukemia; MALME-3M melanoma; MDA-MB-231 breast; RXF 393 renal; SF-268 CNS; SF-295 CNS; SF-539 CNS; UACC-257 melanoma; M14 melanoma.
What all share (assay): NCI-60 one-dose screen, 48 h (100 = growth as untreated, 0 = no growth, -100 = all killed)
Holding throughout (conditions): 10 µM unless noted

The structures appear in SMILES notation. Compounds without any hit were thinned out: in the full panel of roughly 83,000, 20% have a hit.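 Cell lines were cultured in 96-well plates, exposed to a single compound concentration, and assessed for percent growth 48 hours later.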 Unmarked numbers belong to inactive results. Active and inactive are the calls of the source. Rule for the calls: active = growth percent below 10; inactive = the rest.

Consider `NC(=O)c1cccc(-c2ccc(S(=O)(=O)Nc3ccc4c(c3)N(C(=O)C3CC3)CCC4)cc2)c1`, for which the growth in the assay with NCI-H23 lung was 48%; in the assay on NCI-H226 lung, 63.7%; in the assay with NCI-H322M lung, 70%; in the assay on HOP-62 NSCLC, 38.4%; in the assay on NCI-H460 lung, 17.1%; with HOP-92 NSCLC, 33.7%. The growth was 7.75% (active) in the assay on NCI-H522 lung; 50.8% in the assay with A549/ATCC NSCLC; 100% in the assay on 786-0 renal; 43.6% with COLO 205 colon; 76.3% in the assay with DU-145 prostate; 25.6% in the assay with K-562 leukemia. Also, the growth in the assay on MALME-3M melanoma is 39.1%; in the assay on MDA-MB-231 breast it was 46.2%; with RXF 393 renal, 47.7%; in the assay on SF-268 CNS, 48.8%; in the assay on SF-295 CNS, 18%; with SF-539 CNS, 26.3%. The results for the growth in the assay with UACC-257 melanoma and in the assay with M14 melanoma were 46.2% and 95.5%, respectively.
Turning to `CCCCCCSc1ncnc2nc[nH]c12`, the growth with NCI-H23 lung is 92.4%; with NCI-H226 lung, 85.5%; in the assay with NCI-H322M lung, 99.9%; in the assay with HOP-62 NSCLC, 95.6%; with NCI-H460 lung, 94.5%; in the assay with HOP-92 NSCLC, 68.3%. Moreover, the growth in the assay on NCI-H522 lung is 86.3%; in the assay on A549/ATCC NSCLC, 96.1%; in the assay on 786-0 renal, 89.7%; in the assay on COLO 205 colon, 95.2%; in the assay with DU-145 prostate, 95%; with K-562 leukemia, 70.7%. Further, the growth with MALME-3M melanoma was 102%; in the assay with MDA-MB-231 breast, 96.8%; in the assay with RXF 393 renal it was 78.1%; with SF-268 CNS it was 96.3%; in the assay on SF-295 CNS, 88.8%; in the assay with SF-539 CNS, 87.4%. Besides, the growth was 91.4% in the assay on UACC-257 melanoma and 97% with M14 melanoma.
For the compound `O=C(Nc1cccc2cccnc12)c1cc(C(=O)c2ccc(Cl)cc2)n2ccc(-c3ccncc3)cc12`, the growth is 102% with NCI-H23 lung; 91% in the assay on NCI-H226 lung; 95.7% in the assay on NCI-H322M lung; 88.3% in the assay with HOP-62 NSCLC; 98% in the assay on NCI-H460 lung; 83.9% in the assay with HOP-92 NSCLC. Moreover, the growth in the assay with NCI-H522 lung is 88.8%; in the assay with A549/ATCC NSCLC, 99.1%; in the assay on 786-0 renal, 103%; in the assay on COLO 205 colon, 111%; in the assay on DU-145 prostate it was 106%; in the assay with K-562 leukemia, 113%. The growth in the assay with MALME-3M melanoma was 90.7%; with MDA-MB-231 breast, 110%; in the assay on RXF 393 renal, 104%; in the assay with SF-268 CNS, 97.8%; in the assay with SF-295 CNS, 98.9%; with SF-539 CNS, 99.7%. Also, the growth with UACC-257 melanoma was 97.7%; with M14 melanoma, 96.1%.
Take `COc1ccc(C2NC(=O)C(C#N)c3c2sc2c(F)cccc32)cc1` (stereo not given): the growth with NCI-H23 lung was 76.3%; in the assay with NCI-H226 lung it was 60.3%; with NCI-H322M lung, 65.3%; in the assay on HOP-62 NSCLC it was 46.4%; with NCI-H460 lung, 28.6%; in the assay with HOP-92 NSCLC, 54.2%. The growth with NCI-H522 lung was 20.1%; in the assay with A549/ATCC NSCLC it was 42.6%; in the assay on 786-0 renal, 71%; in the assay with COLO 205 colon it was 91.6%; with DU-145 prostate it was 67.8%; in the assay with K-562 leukemia, 14.1%. Also, the growth with MALME-3M melanoma is 47.2%; in the assay on MDA-MB-231 breast it was 71.2%; in the assay with RXF 393 renal, 55.9%; in the assay with SF-268 CNS it was 62%; in the assay on SF-295 CNS it was 30.5%; with SF-539 CNS it was 39.5%. Besides, the growth in the assay with UACC-257 melanoma was 63.9%; with M14 melanoma, 33.3%.
Regarding `CC[C@@](C)(NC(=O)[C@H](C)NC(=O)CCNC(=O)C(C)(C)NC(=O)[C@H](C)NC(=O)[C@@H]1CCCN1C(=O)[C@@](C)(CC)NC(=O)[C@H](Cc1ccccc1)NC(=O)C1CCCN1C(=O)C(C)(C)NC(=O)C1CCCN1C(=O)C(C)(C)NC(C)=O)C(=O)NCCC(=O)N[C@@H](CC(C)C)C(=O)NC(C)(C)C(=O)NCCC(=O)N[C@@H](CC(C)C)C(=O)NC(C)(C)C(=O)NC(C)(C)C(=O)N[C@@H](CC(C)C)C(=O)NCCC(=O)NCO` (stereo not given in full), the growth in the assay with NCI-H23 lung was -89.5% (active); in the assay with NCI-H226 lung it was -97% (active); in the assay on NCI-H322M lung, -87.9% (active); with HOP-62 NSCLC it was -92% (active); with NCI-H460 lung, -78.1% (active); with HOP-92 NSCLC it was -94.7% (active). The growth is -84.2% (active) in the assay with NCI-H522 lung; -81.3% (active) with A549/ATCC NSCLC; -94.6% (active) in the assay on 786-0 renal; -87.9% (active) with COLO 205 colon; -100% (active) with DU-145 prostate; -60.9% (active) in the assay with K-562 leukemia. Moreover, the growth is -84.9% (active) in the assay on MALME-3M melanoma; -88.5% (active) in the assay with MDA-MB-231 breast; -97.5% (active) in the assay with RXF 393 renal; -96.8% (active) in the assay with SF-268 CNS; -98.6% (active) in the assay with SF-295 CNS; -90% (active) with SF-539 CNS. In addition, the growth with UACC-257 melanoma was -95.2% (active); in the assay with M14 melanoma, -88.6% (active).
As for `C=C(C)[C@@H]1CC[C@]2(C(=O)NCCCN)CC[C@]3(C)[C@H](CC[C@@H]4[C@@]5(C)CC[C@H](O)C(C)(C)[C@@H]5CC[C@]43C)[C@@H]12`, the growth in the assay with NCI-H23 lung is -8.47% [100 µM] (active); with NCI-H226 lung, 36.6% [100 µM]; in the assay with NCI-H322M lung, -68.8% [100 µM] (active); with HOP-62 NSCLC, -26.8% [100 µM] (active); in the assay on NCI-H460 lung, -43.2% [100 µM] (active); with HOP-92 NSCLC, -55.5% [100 µM] (active). Besides, the growth in the assay on NCI-H522 lung is -17% [100 µM] (active); in the assay on A549/ATCC NSCLC, -4.7% [100 µM] (active); in the assay with 786-0 renal it was -22.6% [100 µM] (active); in the assay on COLO 205 colon it was 7.82% [100 µM] (active); in the assay with DU-145 prostate, -100% [100 µM] (active); in the assay on K-562 leukemia, 1.1% [100 µM] (active). In addition, the growth in the assay with MALME-3M melanoma was -18.8% [100 µM] (active); in the assay on MDA-MB-231 breast it was -47.8% [100 µM] (active); with RXF 393 renal it was -42.3% [100 µM] (active); in the assay on SF-268 CNS, -16.9% [100 µM] (active); with SF-295 CNS, -26.4% [100 µM] (active); in the assay on SF-539 CNS, -36.2% [100 µM] (active). For the same compound, the growth in the assay with UACC-257 melanoma was -46.7% [100 µM] (active); in the assay on M14 melanoma, 5.07% [100 µM] (active).
In the case of `CS(=O)(=O)c1cccnn1`, the growth in the assay with NCI-H23 lung was 95.8%; with NCI-H226 lung, 97.4%; in the assay on NCI-H322M lung, 99.7%; in the assay on HOP-62 NSCLC, 103%; in the assay on NCI-H460 lung, 101%; in the assay on HOP-92 NSCLC it was 75.5%. Besides, the growth in the assay on NCI-H522 lung was 82%; in the assay with A549/ATCC NSCLC, 104%; with 786-0 renal, 97.2%; in the assay with COLO 205 colon, 131%; in the assay with DU-145 prostate, 97.6%; in the assay on K-562 leukemia, 84.3%. Besides, the growth with MALME-3M melanoma was 88.8%; in the assay on MDA-MB-231 breast, 102%; with RXF 393 renal, 102%; in the assay on SF-268 CNS it was 98.8%; with SF-295 CNS it was 112%; in the assay on SF-539 CNS, 82%. Also, the growth in the assay on UACC-257 melanoma is 108%; in the assay with M14 melanoma it was 103%.

The record behind these values is PubChem BioAssay (NCI).
